PLAP activator – activates human placental alkaline phosphatase | purified PLAP enzyme, luminescent substrate read-out; stronger effect = higher value | activation fold at 20 µM | actives 1.2% (n = 96,000); in the data active = activation fold above about 2
Target sequence (P05187 whole entry, looked up): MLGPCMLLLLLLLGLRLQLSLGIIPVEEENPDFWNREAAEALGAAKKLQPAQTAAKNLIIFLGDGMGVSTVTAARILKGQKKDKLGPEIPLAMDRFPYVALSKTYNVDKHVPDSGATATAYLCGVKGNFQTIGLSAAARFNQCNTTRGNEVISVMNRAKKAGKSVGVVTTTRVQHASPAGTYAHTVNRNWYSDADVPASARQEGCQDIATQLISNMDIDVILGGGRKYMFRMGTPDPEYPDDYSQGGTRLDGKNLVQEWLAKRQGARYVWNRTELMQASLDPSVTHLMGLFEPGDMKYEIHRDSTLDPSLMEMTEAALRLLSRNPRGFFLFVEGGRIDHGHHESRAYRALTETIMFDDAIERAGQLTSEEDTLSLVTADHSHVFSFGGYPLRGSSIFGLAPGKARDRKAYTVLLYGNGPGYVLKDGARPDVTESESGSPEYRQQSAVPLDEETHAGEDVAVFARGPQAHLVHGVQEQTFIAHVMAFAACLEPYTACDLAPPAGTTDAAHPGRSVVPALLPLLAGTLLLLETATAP
CYP2C19 act – cytochrome P450 2C19 (human) activation; P33261; recombinant CYP2C19, luciferin-H EGE luminescence; stronger effect = higher value; 0 = fully inhibited enzyme, 1 = untreated enzyme; activation factor at 5 µM; 96,000 tested, under 10 active;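 active = activation factor of at least 2 at 5 µM in the primary screen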;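 note: 0 = wells with 2.5 mM tranylcypromine and 1 = vehicle-only wells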
CYP2C9 inhib – inhibitors of human CYP2C9; CYP2C9 Supersomes, luciferin-H conversion, luminescence; inhibition, % at 5 µM; actives 20% (n = 96,000);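 active = blocking of liver enzyme CYP2C9 beyond about 50% at 5 µM, limit read from the data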
CYP2C9 act – increases human cytochrome P450 2C9 activity; P11712; recombinant CYP2C9, luciferin-H conversion, luminescence; stronger effect = higher value; factor 1 = untreated enzyme, 0 = blocked; activation factor at 5 µM; actives 1.4% (n = 96,000); AID 1024;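 active = activation factor of 2 or more for CYP2C9 at a 5 µM dose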;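 note: 0 = sulfaphenazole-blocked wells and 1 = vehicle-only wells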
CYP2C19 inhib – human CYP2C19 inhibition; CYP2C19 Supersomes, luciferin-H EGE luminescence, 30 min; inhibition, % at 5 µM; actives 21% (n = 96,000); AID 778;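 active = CYP2C19 inhibition above a set limit at 5 µM in the primary screen, cut at about 50% in these data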;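 note: plate controls were negative control wells for no effect and 2.5 mM tranylcypromine positive control for full effect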
Starred values were filed as active, the others as inactive; . = not tested or not shown. In the library only some 31% were active in any assay of this set; here they are far more common.

SMILES	PLAP activator	CYP2C19 act	CYP2C9 inhib	CYP2C9 act	CYP2C19 inhib
CC(C)(C)NC(=O)c1cc(F)c(F)cc1Cl	1.3	1	11.1	0.9	-3.7
Cc1ccc2c(c1)NC(=O)C(CC(=O)N(C)Cc1ccccc1)O2 (stereo not drawn)	1.1	0.6	-7.5	1.1	38.2
COc1cccc(-c2nnc(SCC(=O)N3CCCc4ccccc43)o2)c1	1	0.1	36.5	0.6	95.0*
O=S1(=O)C=C(Sc2nc3cc(Cl)ccc3o2)c2ccccc21	1	0.3	6.5	0.9	65.6*
COC(=O)c1cccnc1NC(=S)NNC(=O)c1ccccc1	0.9	1.1	12.5	0.9	-5.5
Cc1cc(C(=O)N2CCc3ccccc32)n(-c2ccccc2)n1	1.2	0.2	67.8*	0.3	75.2*
O=c1c2c3c(sc2n2cnnc2n1-c1ccccc1)N(Cc1ccccc1)CCC3	1.5	0.9	11.4	0.9	5.2
Cc1ccc(CCNC(=O)C2CCCN(S(=O)(=O)c3cccc4nsnc34)C2)cc1 (stereo not drawn)	1	0.8	10.8	0.9	24.1
CCCCN1c2ccccc2N(CCCO)c2cc(C)nnc21	1.1	0.7	64.6*	0.4	27.1
COc1ccc(N(Cc2cc3ccc(C)cc3[nH]c2=O)C(C)=O)cc1	1	0.9	24.3	0.8	9.8
N#Cc1c(N)oc(-c2ccccc2)c1-c1ccccc1	1.2	0.3	55.9*	0.4	74.7*
CCCc1cn(S(=O)(=O)c2ccc(OC)cc2OC)nc1N	0.9	0.5	12.5	0.9	48.4
Cc1ccc(C2NNC(=O)C2NC(=O)c2ccccc2)cc1 (stereo not drawn)	1.9	0.4	23.1	0.8	60.4*
COc1ccc(C(CC(=O)NCc2ccco2)c2ccc(F)cc2)cc1 (stereo not drawn)	0.8	0.7	44.9	0.6	27.5
Cn1c(=O)c(=O)n(C)c2cc(S(=O)(=O)Nc3ccc(OC(F)(F)F)cc3)ccc21	1.2	0.2	91.4*	0.1	82.3*
CC(C)CCNC(=O)NC(=O)COC(=O)c1cc(S(=O)(=O)N2CCOCC2)ccc1N1CCCCC1	1.1	0.9	9.0	0.9	9.9
CCc1ccc(NSc2ccccc2[N+](=O)[O-])cc1	0.3	0.3	34.7	0.7	65.3*
O=C(Nc1ccccc1)NC1(C(=O)N2CCN(C(=O)c3ccco3)CC2)CCCCC1	.	0.8	46.7	0.5	19.3
COC(=O)CNC(=O)C(C)NC(=O)CNC(=O)OCc1ccccc1 (stereo not drawn)	1	.	-5.1	1.1	.
O=c1cc(CSc2nnc(-c3cccs3)n2Cc2ccccc2)nc2sc3ccccc3n12	1.3	0.1	95.4*	0	93.0*
CC1CC(C)CN(CCCNC(=O)CCNC(=O)Cn2ccc3ccccc3c2=O)C1 (stereo not drawn)	1.5	0.9	-0.9	1	8.2
CCc1nnc(NC(=O)[C@@H](NC(=O)c2cccc(S(=O)(=O)N(CC)CC)c2)C(C)C)s1	1.7	0.2	72.2*	0.3	79.1*
CC1CCCCN1C(=O)C12CCC(C)(/C(=N/O)C1)C2(C)C (stereo not drawn)	0.8	1.1	-9.4	1.1	-7.3
CCOC(=O)C1=C(N)N(c2ccccc2Oc2ccccc2)C(=O)C1	1.6	0.2	64.8*	0.4	78.4*
COc1ccc(OC)c(C(=O)CSc2nccc(-c3ccc(Br)cc3)n2)c1	1.4	0.9	79.4*	0.2	10.8
SMILES	PLAP activator	CYP2C19 act	CYP2C9 inhib	CYP2C9 act	CYP2C19 inhib
CC(=O)c1c(COC(=O)c2ccncc2)nc2ccccc2[n+]1[O-]	1	0.1	35.1	0.6	91.6*
COc1ccc2c(c1)nc(SCC(=O)C(C)(C)C)n2C	1	0.5	-3.8	1	49.7
O=C(NCc1ccc(Cl)cc1)c1cccnc1	0.9	0.3	7.6	0.9	65.9*
Cc1cccc(NC(=O)CSc2nnc(CSc3nc(C)cc(C)n3)o2)c1	1.1	0.1	44.1	0.6	89.3*
C/C(N)=C(/C#N)C(=O)CSc1ccc2c(c1)OCCO2	1.1	0.1	18.9	0.8	94.9*
Cc1cc(NC(=O)CCNS(=O)(=O)c2cc(Br)cnc2N)ccc1Br	0.8	0.7	40.7	0.6	29.5
COc1ccc(CNC(=O)COc2ccc(S(=O)(=O)NC(C)C)cc2)cc1	0.9	0.3	86.3*	0.1	67.9*
CCOC(=O)CC(NC(=O)c1ccc(C)cc1)c1ccc(C)cc1 (stereo not drawn)	1.1	0.8	16.3	0.8	20.3
CN(C)c1ccc(C(=S)N2CCOCC2)cc1Br	1	0.7	-142.0	2.4*	30.3
Cc1cccc(NC(=O)c2ccc(C3SCC(=O)N3CCc3ccccc3)cc2)c1C (stereo not drawn)	1.9	0.2	89.3*	0.1	82.3*
C(=N\Nc1ncnc2sc3c(c12)CCC3)/c1ccncc1	1.3	0.2	82.1*	0.2	83.2*
CCCC(=O)NNc1cc(=O)c2c(=O)n(C)c(=O)n(C)c2[nH]1	0.8	1.1	-9.3	1.1	-11.6
Cn1c(N)c(C(=O)CSc2ccc3c(c2)OCCO3)c(=O)n(C)c1=O	1	0.6	16.9	0.8	42.2
Cc1[nH]c2ccc3c(ncn3CCC#N)c2c1C	1	1	10.6	0.9	2.3
CC1=C(C(=O)OCc2ccc3c(c2)OCO3)C(c2ccccc2)NC(=O)N1 (stereo not drawn)	0.6	0.6	35.0	0.7	36.7
Cc1cccc(C(=O)Nc2ccccc2C(=O)OCc2c(C)noc2C)c1	1.1	0.5	86.2*	0.1	46.3
CNC(=O)c1cccc(N2CCCC2=O)c1	1.1	1.2	-22.8	1.2	-22.8
Clc1ccc(/C=N/Nc2nnc(-c3ncc[nH]3)c3ccccc23)cc1	1.1	0.9	16.4	0.8	7.4
N#Cc1nc(COc2ccccc2)oc1N1CCN(c2cccc(Cl)c2)CC1	0.9	0.6	79.7*	0.2	38.5
CC1CCCN(c2nc3c(c(=O)[nH]c(=O)n3C)n2CCSc2nc3ccccc3o2)C1 (stereo not drawn)	1.5	1.1	2.7	1	-8.8
Cc1nn2c(-c3ccccc3)c(-c3ccccc3)nc2[nH]c1=O	1.3	0.9	11.0	0.9	7.8
CC(C)Cn1c(CN(C)Cc2ccccc2)nc2c1c(=O)n(C)c(=O)n2C	1.3	0.9	81.0*	0.2	12.5
O=C(c1ccc(-c2ccccc2)cc1)N1CCCC1	1	0.9	8.5	0.9	7.4
COc1ccc(CCNC(=O)CSc2ncnc3c2oc2ccccc23)cc1OC	1.7	0.5	82.1*	0.2	51.2*
O=[N+]([O-])c1cccc(/C=N/Nc2nccnc2Cl)c1	0.9	0.4	19.7	0.8	59.5*
SMILES	PLAP activator	CYP2C19 act	CYP2C9 inhib	CYP2C9 act	CYP2C19 inhib
Cc1cc(-c2[nH]nc3c2C(c2ccsc2)C(C#N)=C(N)O3)c(C)s1 (stereo not drawn)	1.9	0.2	92.8*	0.1	83.8*
COc1cc(-c2nn3c(Cc4ccccc4)nnc3s2)cc(OC)c1OC	1.2	0.5	69.6*	0.3	52.9*
Cc1ccc(NC(=O)Nc2ncccc2C)cc1	1	0.8	0.3	1	21.0
CC(=O)c1c(C)[nH]c(C(=O)CSc2nnc(-c3ccco3)n2Cc2ccccc2)c1C	1.6	0.3	69.7*	0.3	73.4*
O=C(Nn1cnnc1)C(Sc1ccccc1)c1ccccc1 (stereo not drawn)	1	0.4	74.2*	0.3	61.0*
Cc1cccc(OCCOC(=O)C2CCN(S(=O)(=O)c3cccs3)CC2)c1	1.2	0.5	65.3*	0.3	46.7

From PubChem
